Screening data as filed in PubChem.
A340 absorber – compound absorbs light at 340 nm; AID 708; 65,000 tested, under 10 active; compound absorbance at 340 nm, fold over control; fold change at 10 µM;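 active = at 10 µM dose, initial 340 nm absorbance at least 2 fold that of control wells; inactive = change under 2 fold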;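 note: initial absorbance extrapolated from kinetic A340 decline of NADH oxidation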
DPM-DC inhibit – S. pneumoniae DPM-DC inhibition | purified DPM-DC, PK/LDH coupled NADH fluorescence | calls only at 10 µM | 65,000 compounds, 0.49% hits;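 active = the 320 compounds with the highest percent inhibition in the single-dose primary screen, excluding strongly autofluorescent ones, cut at about 32% in these data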;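 note: kinetic rate of NADH fluorescence loss reporting ADP formed by the decarboxylase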
Fluor 339 460 – intrinsic fluorescence of library compounds, ex339/em460 – biochemical, MLSMR library, data from DPM-DC assay, artefact control, profiling panel; compound autofluorescence, ex339/em460 nm, NADH buffer; stronger effect = higher value; 1 = no-compound wells, NADH background; fluorescence fold increase at 10 µM; 65,000 compounds, 5.5% hits; AID 709;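 active = at 10 µM, mean starting fluorescence two-fold or more over control wells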;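 note: signal is the first read of a kinetic run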
Spn MK inh – inhibitors of Streptococcus pneumoniae mevalonate kinase; purified MK, PK/LDH-coupled NADH absorbance 340 nm; inhibition, % at 10 µM; 65,000 compounds, 0.48% hits;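 active = ranked among the strongest by inhibition in the single 10 µM screen, a fixed top-ranked set picked for dose follow-up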
Spn PMK inh – S. pneumoniae PMK inhibition | purified PMK, PK/LDH-coupled NADH absorbance 340 nm | inhibition, % at 10 µM | 65,000 compounds, 0.49% hits;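 active = top-ranked compounds by inhibition in the single 10 µM screen, taking a fixed number of the strongest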
NADH enzymes – inhibitors of enzymes used to reach an NAD/NADH endpoint; IC50, µM (doses to about 10 µM); coupled PK/LDH NADH assays, four targets; 65,000 compounds, 0.02% hits;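 active = single-dose screening hits from any of four coupled enzyme assays that gave an IC50 when retested across doses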;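 note: the DPM-DC format reads NADH fluorescence rather than 340 nm absorbance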
Of the large screens only hits and unclear results are named; the others gave an inactive call; [ ] = dose if it differs, or a comment. This is a sample that favours compounds with a hit; in the whole collection about 6.3% have one here.

Cc1cc(C(=O)CSc2nnnn2-c2ccccc2)c(C)n1CC1CCCO1 (stereo not given)	none
O=C(CSCC(=O)N1CCCCC1)OCC(=O)c1c[nH]c2ccccc12	none
COCCOC(=O)C1=C(C)NC2=C(C(=O)CC(c3cccs3)C2)C1c1ccsc1 (stereo not given)	Fluor 339 460 2.39
C=CCNC(=O)C1CC(=O)N(c2ccc(OCC(=O)Nc3ccccc3)cc2)C1 (stereo not given)	none
CN1CC=C2C(C#N)=C(N)C(C#N)(C#N)C(c3cccc(Cl)c3Cl)C2C1 (stereo not given)	none
Cc1oc2cc(O)cc(O)c2c(=O)c1-c1ccc2c(c1)OCCCO2	none
CCN(CC)c1nc(N)c2c(N)n(-c3ccccc3C)c(=S)c(C#N)c2c1C#N	none
N#Cc1nc(COc2ccccc2)oc1N1CCN(Cc2ccccc2)CC1	none
N#CCSC1=Nc2ccccc2C2=NC(CCC(=O)N3CCN(c4ccccc4)CC3)C(=O)N12 (stereo not given)	none
Cn1c(=O)[nH]c(=O)c2c1nc(NC1CCCCC1)n2Cc1ccccc1	DPM-DC inhibit active, Fluor 339 460 2.5
CCOC(=O)c1cc(-c2ccc3c(c2)OCO3)nc2onc(C)c12	Fluor 339 460 3.3 (not shown: DPM-DC inhibit)
COCCN(CCOC)Cc1cc(=O)oc2cc3c(cc12)CCC3	none
COc1ccccc1N1CSC2=C(C#N)C(c3ccc(SC)cc3)CC(=O)N2C1 (stereo not given)	none
S=c1[nH]nc(-c2ccccc2)n1C1C=CCCC1 (stereo not given)	DPM-DC inhibit active
CN1CCc2c(sc3c2c(=O)n(-c2ccccc2)c2nnc(SCc4ccccc4F)n32)C1	none
CC1CCN(C(=O)CSc2nc(N)c3c4c(sc3n2)CN(C)CC4)CC1	Fluor 339 460 2.09 (not shown: DPM-DC inhibit)
O=C(CN1CCN(c2ncccn2)CC1)N1CCN(C(c2ccccc2)c2ccccc2)CC1	Spn MK inh 49.0
Cn1c(OCc2ccc3c(c2)OCO3)nc2c1c(=O)n(Cc1cccc(Cl)c1)c(=O)n2C	none (no result: Spn MK inh)
COc1cccc(C2/C(=C(\O)c3ccc4c(c3)OCO4)C(=O)C(=O)N2CCN(C)C)c1OC (stereo not given)	none
Cc1cc(OCC(=O)NCCO)cc(C)c1Cl	Spn PMK inh 26
O=C(CSc1nnc(COc2ccccc2)n1-c1ccccc1)c1cccs1	Spn PMK inh 25
Cc1nc(COC(=O)c2c(C)nn(-c3ccccc3)c2C)cs1	none
O=C(c1ccc(N2CCOCC2)nc1)N1CCOCC1	none
COc1ccc(-n2c(SCC(=O)Nc3nccs3)nc3c(c2=O)SC(C)C3)cc1 (stereo not given)	none
COc1ccc(CNC(=O)CSc2nnnn2-c2ccc(O)cc2)cc1	none
CC(=O)n1c2ccccc2c2c1c1ccccc1n2C	Fluor 339 460 2.1 (not shown: DPM-DC inhibit)
CC[C@@H](C)[C@H](NC(=O)C1CCN(C(=O)[C@@H](NS(=O)(=O)c2ccc(C)cc2)C(C)C)CC1)C(=O)O	none
O=C(Nn1c(C2CC2)nc2ccccc2c1=O)c1ccco1	Spn PMK inh 55
COc1ccc(C(=O)n2nc(-c3ccccc3)nc2N)cc1OC	none
COc1ccc(-c2coc3cc(O)ccc3c2=O)cc1OC	DPM-DC inhibit active, Fluor 339 460 3.6
COc1ccccc1CN(Cc1cc2cc(C)ccc2[nH]c1=O)Cc1nnnn1CC1CCCO1 (stereo not given)	none
CCOC(=O)C1CCN(C(=O)c2cnn3c(C)cc(C)nc23)CC1	Fluor 339 460 3.5
Cc1nc(N2CCN(S(=O)(=O)c3cccc4nonc34)CC2)c2c3c(sc2n1)CCCC3	none
CC1(C)Cc2c(C#N)c(NCc3ccco3)nc(-c3ccco3)c2CO1	Fluor 339 460 2.2 (not shown: DPM-DC inhibit)
Cc1c(NS(=O)(=O)c2cccc3nsnc23)c(=O)n(-c2ccccc2)n1C	none
COc1ccc(CN(C(=O)c2snc(C(N)=O)c2N)C(C(=O)NC(C)(C)C)c2ccco2)cc1 (stereo not given)	Fluor 339 460 2.3
COC(=O)C1=C(C)NC2=C(C(=O)CCC2)C1c1ccccn1 (stereo not given)	Fluor 339 460 2.14 (not shown: DPM-DC inhibit)
O=C(Nc1ccc2c(c1)OCCO2)C1CCCN(S(=O)(=O)c2cnc[nH]2)C1 (stereo not given)	none
COc1cccc(Oc2c(C)oc3c(CN4CCOCC4)c(O)ccc3c2=O)c1	Fluor 339 460 3.83 (not shown: DPM-DC inhibit)
Cc1ccc(OCc2nc(C#N)c(NCc3ccco3)o2)cc1	none
COC(=O)C1C(=O)NC(SC)=C(C#N)C1c1ccccc1F (stereo not given)	none
O=C(Nc1ccc(F)cc1)N(Cc1ccco1)Cc1cc2cc3c(cc2[nH]c1=O)OCO3	Fluor 339 460 2.7 (not shown: DPM-DC inhibit)
COc1ccc2[nH]c(=O)c(CN(Cc3ccccc3OC)Cc3nnnn3CC3CCCO3)cc2c1 (stereo not given)	Fluor 339 460 2.26
CCOc1ccc(CCNS(=O)(=O)c2cccc3nsnc23)cc1OCC	none
CCn1nnc(NC(=O)c2cccc(-c3cc4ccccc4oc3=O)c2)n1	Fluor 339 460 3.94, Spn MK inh 67.0 (not shown: DPM-DC inhibit)
N#Cc1nc(-c2ccco2)oc1NCc1ccco1	Fluor 339 460 2.4 (not shown: DPM-DC inhibit)
O=C(NCc1ccco1)c1ccc2c(=O)n(CCC3=CCCCC3)c(=O)[nH]c2c1	none
COc1cc(C(=O)O)ccc1OC(C)=O	none
CC(=O)c1sc2nc(-c3cccs3)cc(C(F)(F)F)c2c1N	none
Cc1occc1-c1nnc(SCC(=O)Nc2nccs2)n1CCc1ccccc1	Fluor 339 460 2.1
CCc1nc(N2CCOCC2)c(C#N)c2c1COC(C)(C)C2	Fluor 339 460 3.7 (not shown: DPM-DC inhibit)
CC(C)CN(C(=O)COC(=O)c1cc2c(s1)CCC2)C1CCS(=O)(=O)C1 (stereo not given)	none
Cc1ccccc1C(=O)NCc1ccncc1	none
C=CCn1c(SCC(=O)c2ccc(NS(=O)(=O)c3ccccc3)cc2)nnc1-c1cccs1	none
Cc1ccccc1NC(=O)CN(C)S(=O)(=O)c1cccc2cccnc12	none
c1ccc(-n2nnnc2SCc2cn3ccccc3n2)cc1	none
Cc1ccc(-c2nn(CC(=O)NCCN3CCOCC3)c(=O)c3ccccc23)cc1	none
Cc1csc(NC(=O)C2CCC(C)(C(=O)O)C2(C)C)n1 (stereo not given)	Spn PMK inh 29
COC(=O)C1=CN(C)C=C(C(=O)OC)C1c1ccsc1	Fluor 339 460 2.2 (not shown: DPM-DC inhibit)
CCOC(=O)CNC(=O)CSc1nc2cccnc2n1C	none
N#Cc1nc(-c2ccco2)oc1NCc1cccnc1	Fluor 339 460 2.1
COCCn1c(C)cc(C(=O)COc2nc3ccccc3nc2C)c1C	DPM-DC inhibit active
COc1cccc2[nH]c3c(N4CCCC(C)C4)ncnc3c12 (stereo not given)	Fluor 339 460 3.4 (not shown: DPM-DC inhibit)
Cc1noc(C)c1COC(=O)CCCc1c[nH]c2ccccc12	none
COCCN(CCOC)c1cc(C)c(C#N)c2nc3ccccc3n12	Fluor 339 460 3.8 (not shown: DPM-DC inhibit)
CN(C(=O)C1CCCO1)c1nnc(-c2ccccn2)s1 (stereo not given)	Fluor 339 460 4.8 (not shown: DPM-DC inhibit)
Cc1c(OCC(=O)OC(C)(C)C)ccc2c3c(c(=O)oc12)CCC3	none
